Our source for the growth values is PubChem BioAssay (NCI).

Some test systems named below: NCI-H23 lung; NCI-H226 lung; NCI-H322M lung; HOP-62 NSCLC; HOP-92 NSCLC; NCI-H522 lung; A549/ATCC NSCLC; 786-0 renal; COLO 205 colon; NCI-H460 lung.
Experiment in all cases: NCI-60 one-dose screen, 48 h (100 = growth as untreated, 0 = no growth, -100 = all killed)
Common to all, as to conditions: 10 µM unless noted

The panel holds about 83,000 compounds, 20% with a hit somewhere; the sample as a whole holds those more often.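 Single-dose data. Exposure time 48 hours. Values below 10 considered active.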 Values without a mark were called inactive. Activity calls are given as the source filed them.

Consider `O=S(=O)(NCCCNc1cc(-c2c(-c3cccc(O)c3)nc3sccn23)ccn1)c1cccc(Cl)c1`, for which the growth in the assay with NCI-H23 lung is 49.1%; in the assay on NCI-H226 lung, 61.5%; with NCI-H322M lung, 85.5%; in the assay on HOP-62 NSCLC it was 72.8%; with HOP-92 NSCLC, 111%; with NCI-H522 lung it was 44.1%. Besides, the figures for the growth with A549/ATCC NSCLC, in the assay with 786-0 renal and in the assay with COLO 205 colon were 66.5%, 54.8% and 46.3%, respectively.

Turning to `CNC(=O)CCN1CCN(CC/C=C2\c3ccccc3Sc3ccc(Cl)cc32)CC1`, the growth with NCI-H23 lung was 91%; in the assay with NCI-H226 lung, 121%; in the assay with NCI-H322M lung it was 74.8%; in the assay with HOP-62 NSCLC, 102%; in the assay with NCI-H460 lung, 92.6%; with NCI-H522 lung, 85%. For the same compound, the growth was -27.4% (active) with A549/ATCC NSCLC, 75.9% in the assay with 786-0 renal and 85.8% in the assay on COLO 205 colon.

`O=c1[nH][n+](-c2ccc(Cl)cc2)no1`: the growth in the assay on NCI-H23 lung was 91.6%; in the assay on NCI-H226 lung, 87.2%; with NCI-H322M lung it was 75.6%; in the assay on HOP-62 NSCLC it was 82.7%; with HOP-92 NSCLC, 95.1%; in the assay on NCI-H522 lung, 59.2%. Further, the growth was 62.1% in the assay on A549/ATCC NSCLC, 61.2% with 786-0 renal and 77.9% with COLO 205 colon.

Regarding `CC1CC2Oc3ccc(Cl)cc3C(=O)N2O1` (stereo not given), the growth was 99.5% in the assay with NCI-H23 lung; 99.3% in the assay with NCI-H226 lung; 126% with NCI-H322M lung; 101% in the assay on HOP-62 NSCLC; 86.4% in the assay on HOP-92 NSCLC; 108% in the assay on NCI-H522 lung. In addition, the figures for the growth in the assay with A549/ATCC NSCLC, in the assay with 786-0 renal and with COLO 205 colon were 98%, 104% and 108%, respectively.

As to `COc1ccc2cc(-c3cc(OC)c(OC)c(OC)c3)c(=O)oc2c1`, the growth was 79.8% in the assay with NCI-H23 lung; 78.4% in the assay on NCI-H226 lung; 103% in the assay with NCI-H322M lung; 68.3% in the assay on HOP-62 NSCLC; 79.2% in the assay on HOP-92 NSCLC; 48.3% in the assay on NCI-H522 lung. Further, the growth with A549/ATCC NSCLC is 42.1%; with 786-0 renal, 68.2%; in the assay with COLO 205 colon, 83.3%.

In the case of `Cc1cc(NCCCCNc2ccnc3cc(Cl)ccc23)nc(Nc2ccc(C(=O)N3CCCC3)cc2)n1`, the growth in the assay with NCI-H23 lung is 81.4%; in the assay with NCI-H226 lung, 108%; in the assay on NCI-H322M lung, 67.6%; with HOP-62 NSCLC, 92.5%; with HOP-92 NSCLC, 72.6%; in the assay with NCI-H522 lung it was 26.5%. The figures for the growth in the assay on A549/ATCC NSCLC, in the assay with 786-0 renal and in the assay on COLO 205 colon were 24%, 68.4% and -42.8% (active), respectively.

With `CCCCOc1nc2ccccc2cc1C1CNC(=O)c2ccccc2N1` (stereo not given), the growth in the assay on NCI-H23 lung is 23.8%; in the assay on NCI-H226 lung, 0.702% (active); with NCI-H322M lung, 47.2%; in the assay on HOP-62 NSCLC it was 23%; in the assay on HOP-92 NSCLC, 48.9%; with NCI-H522 lung, -13.6% (active). Besides, the growth was 19.9% with A549/ATCC NSCLC, 26.2% in the assay with 786-0 renal and 9.84% (active) in the assay with COLO 205 colon.

`CC1CC(C(C)(C)C)C(=O)C(C(C)(C)C)C1` (stereo not given): the growth with NCI-H23 lung is 109%; with NCI-H226 lung, 98.8%; in the assay on NCI-H322M lung, 107%; in the assay with HOP-62 NSCLC it was 105%; in the assay with HOP-92 NSCLC, 85%; in the assay with NCI-H522 lung, 90.8%. Besides, the growth is 100% in the assay on A549/ATCC NSCLC, 100% in the assay with 786-0 renal and 115% in the assay with COLO 205 colon.

Consider `C#Cc1cccc(NC(=O)c2ccc(NC(=O)CCl)cc2)c1`, for which the growth is -55.2% [8.25 µM] (active) in the assay with NCI-H23 lung; 8.52% [8.25 µM] (active) in the assay on NCI-H226 lung; 86.6% [8.25 µM] in the assay on NCI-H322M lung; 10.7% [8.25 µM] with HOP-62 NSCLC; -57.6% [8.25 µM] (active) in the assay on HOP-92 NSCLC; -51.6% [8.25 µM] (active) with NCI-H522 lung. Moreover, the growth is 59.1% [8.25 µM] with A549/ATCC NSCLC, -50.8% [8.25 µM] (active) in the assay with 786-0 renal and -66.9% [8.25 µM] (active) with COLO 205 colon.

As for `COc1ccc(-c2cc(-c3cc(OC)ccc3OC)nc(SCC(=O)c3ccccc3)c2C#N)cc1`, the growth was 92.7% with NCI-H23 lung; 84.4% in the assay with NCI-H226 lung; 103% in the assay with NCI-H322M lung; 89.9% in the assay with HOP-62 NSCLC; 92.3% with HOP-92 NSCLC; 79% in the assay with NCI-H522 lung. Moreover, the figures for the growth in the assay with A549/ATCC NSCLC, with 786-0 renal and in the assay on COLO 205 colon were 92.7%, 109% and 97.8%, respectively.

As for `O=C(Nc1cccc(C(F)(F)F)c1)Nc1cccc(C(F)(F)F)c1`, the growth in the assay on NCI-H23 lung was 1.97% (active); in the assay on NCI-H226 lung, -1.66% (active); with NCI-H322M lung, 16.7%; with HOP-62 NSCLC, -1.14% (active); with NCI-H522 lung, -35% (active); in the assay with A549/ATCC NSCLC it was -1.94% (active). The growth in the assay with 786-0 renal is 8.34% (active); in the assay with COLO 205 colon it was -85.2% (active).

Take `Cc1c(O)cc(-c2cnc(N/N=C\c3ccc(Cl)cc3)s2)c(O)c1C`: the growth in the assay with NCI-H23 lung is 91.5%; in the assay with NCI-H226 lung, 87.2%; in the assay on NCI-H322M lung, 96.9%; in the assay on HOP-62 NSCLC it was 98.6%; in the assay on HOP-92 NSCLC it was 81.1%; with NCI-H522 lung, 65.1%. The growth with A549/ATCC NSCLC was 85.1%; in the assay on 786-0 renal it was 110%; in the assay with COLO 205 colon it was 106%.

For `Cc1ccc(-c2c(-c3ccccc3)c(=O)oc3ccc(C)cc23)cc1`, the growth with NCI-H23 lung was 96.1%; in the assay with NCI-H226 lung, 89.6%; in the assay on NCI-H322M lung, 97.8%; with HOP-62 NSCLC, 101%; with HOP-92 NSCLC it was 84%; in the assay on NCI-H522 lung it was 107%. The growth in the assay with A549/ATCC NSCLC is 91%; with 786-0 renal, 105%; in the assay on COLO 205 colon, 91.4%.

On to `COc1ccc(-c2cc(-c3ccc(Nc4nc(Nc5ccc(Cl)cc5)nc(Nc5ccc(Cl)cc5)n4)cc3)nc(N)c2C#N)cc1`, for which the growth was 30% in the assay on NCI-H23 lung; 9.85% (active) with NCI-H226 lung; 113% with NCI-H322M lung; 86.8% with HOP-62 NSCLC; -53.8% (active) in the assay on HOP-92 NSCLC; 83.4% in the assay on NCI-H522 lung. In addition, the growth in the assay on A549/ATCC NSCLC is 37%; with 786-0 renal, 41.6%; in the assay on COLO 205 colon it was 5.26% (active).
